rCAG RNA binder: r(CAG) repeat RNA binding; TO-PRO-1 dye displacement fluorescence; inhibition, % at 3 µM; hit rate 1.3% among 370,000; AID 651821;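 active = inhibition above the plate cutoff, the mean of all test compounds on that plate plus 3 SD, cut at about 35% in these data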;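 also: 0% = DMSO alone and 100% = 100 µM mitoxantrone as full dye displacement; higher means more dye released from RNA so lower well fluorescence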
MsrA act: activates bovine MsrA enzyme. purified bovine MsrA, absorbance read-out. activation, % at 10.6 µM. hit rate 0.3% among 360,000; in the data active = activation above about 7.5%;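 also: 0% = vehicle and 100% = reference activator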
MsrA inh: bovine MsrA inhibition. inhibition, % at 15.5 µM. purified bovine MsrA, absorbance read-out. AID 651718. hit rate 0.75% among 360,000; in the data active = inhibition above about 4.5%;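 also: 0% = vehicle wells with enzyme and 100% = reference inhibitor wells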
HGIII-sPLA2 inh: Inhibits HGIII-sPLA2 liposome hydrolysis, primary screen; AID 743126; hit rate 0.56% among 370,000; Q9NZ20; QFRET BODIPY PC-A2 liposome hydrolysis, fluorescence; inhibition, % at 12.2 µM;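 active = inhibition above mean plus 3 SD of compounds lying within the high and low control bounds, cut at about 19% in these data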;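 also: 0% = median of test compound wells and 100% = no enzyme DMSO wells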
Target sequence (Q9NZ20 whole entry, looked up): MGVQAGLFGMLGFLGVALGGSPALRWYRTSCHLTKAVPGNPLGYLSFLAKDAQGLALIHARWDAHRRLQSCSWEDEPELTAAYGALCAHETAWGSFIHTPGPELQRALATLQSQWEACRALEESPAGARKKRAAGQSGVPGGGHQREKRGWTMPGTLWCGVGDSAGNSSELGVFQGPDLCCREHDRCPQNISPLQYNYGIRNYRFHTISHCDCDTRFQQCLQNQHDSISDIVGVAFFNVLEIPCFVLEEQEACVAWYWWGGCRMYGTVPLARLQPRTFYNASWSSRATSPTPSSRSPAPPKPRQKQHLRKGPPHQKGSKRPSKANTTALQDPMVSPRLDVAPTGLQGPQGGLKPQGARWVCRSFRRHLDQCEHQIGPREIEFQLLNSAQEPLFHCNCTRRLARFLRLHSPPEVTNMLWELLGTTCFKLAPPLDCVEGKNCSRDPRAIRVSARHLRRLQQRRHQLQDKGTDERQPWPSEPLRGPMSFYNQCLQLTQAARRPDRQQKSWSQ
MsrA activ conf: bovine methionine sulfoxide reductase A activation confirmed. shares compounds with MsrA act. purified bovine MsrA, absorbance read-out. activation, % at 10.6 µM. hit rate 12% among 1,000; in the data active = activation above about 4%;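 also: enzyme coupled to thioredoxin and thioredoxin reductase with NADPH; 0% = vehicle wells and 100% = reference activator wells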
* = called active by the depositor; i = inactive; . = not tested or not shown. Shown are actives, neighbours in structure and some others; about 2.8% of the full set was active somewhere.

SMILES	rCAG RNA binder	MsrA act	MsrA inh	HGIII-sPLA2 inh	MsrA activ conf
FC(F)(F)c1cc(Cl)c2nc(-c3ccccc3)c(Cc3ccccc3)n2c1	13	-2	-1	-5	.
NC(=O)CSc1nnc(-c2ccccn2)n1Cc1ccco1	-2	9.0*	1	6	-2
O=C(O)CCCC(=O)NNc1nc(-c2ccccc2)c2cc(Cl)ccc2n1	3	-2	-1	-1	.
CCN(CC)S(=O)(=O)c1ccc(NC(=O)c2ccc(OCC3CCCO3)cc2)cc1 (configuration not stated)	1	-8	-1	-15	.
CCCOc1cccc(C2/C(=C(/O)c3ccc(OC)cc3)C(=O)C(=O)N2CCN(C)C)c1 (configuration not stated)	2	-9	3	0	.
COc1cc(/C=C2/NC(=O)N(c3cccc(Cl)c3)C2=O)ccc1O	9	-12	4	-20	.
CC(C)c1ncc(C(O)c2cccc3ccccc23)n1C (configuration not stated)	2	13*	-1	-1	-3
Cc1cccc(C)c1NC(=O)N1CCC(n2c(=O)[nH]c3ccccc32)CC1	-2	7.8*	-1	-1	-1
O=C(COC(=O)Cc1ccsc1)Nc1ccccc1	-2	25*	1	-5	2
O=c1cc(CSc2ccccc2)[nH]c(=S)[nH]1	-1	11*	1	1	4
Cc1ccccc1Nc1n[nH]c(=S)s1	2	11*	0	15	1
CN(CCc1cnn(C)c1)Cc1nc(Cc2ccccc2)no1	-8	10*	1	4	1
COc1ccc(/C=C2/SC(=S)N(CC(=O)O)C2=O)cc1OCc1ccc(Cl)cc1	29	-6	1	-23	.
COc1ccc(C(CNC(=O)c2cccc(N(C)C)c2)N2CCCC2)cc1 (configuration not stated)	8	9.0*	2	3	0
COc1ccc(OC)c(CN2C(=O)c3ccccc3C2c2nnnn2C(C)C)c1 (configuration not stated)	2	-5	1	1	.
COc1nccc(C(F)(F)F)c1C(=O)NC(=O)Nc1ccccc1	-8	9.5*	1	11	2
CC(=O)OCCn1c2nc(=O)[nH]c(=O)c-2nc2cc(C)c(C)cc21	i	13*	1	-407	16*
C=CCOC(=O)C1=C(C)N=c2s/c(=C3\C(=O)N(CC(=O)O)c4ccccc43)c(=O)n2C1c1ccc(OC)cc1 (configuration not stated)	12	-1	0	4	.
COc1ccc(CN2C(=O)c3cccnc3C2=O)cc1S(=O)(=O)NCc1ccco1	3	-2	0	0	.
CCOC(=O)c1ccc(NC(=O)c2cc(F)c(F)cc2Cl)cc1	-3	8.7*	1	2	1
N=C1C(c2nc3ccccc3[nH]2)=C(O)CN1c1ccc(CC(=O)O)cc1	14	-9	1	1	.
COc1ccc(-c2noc(Cc3ccc(Cl)cc3)n2)cc1OC	2	-1	0	-20	.
CC(C)N(C(=O)CSc1ncnc2sc(-c3ccccc3)cc12)C(C)C	4	9.1*	0	-4	0
Clc1ccc(Cn2nc(-c3ccccc3)nc2-c2ccccc2)cc1	-4	8.7*	0	-3	0
Cc1nnc(N/N=C/c2ccc(Br)cc2)n1N	1	34*	0	-7	-2
SMILES	rCAG RNA binder	MsrA act	MsrA inh	HGIII-sPLA2 inh	MsrA activ conf
Cc1cc(NC(=O)CC#N)n(-c2ccccc2)n1	-1	-3	0	-14	.
CN(C)S(=O)(=O)c1cccc(NC(=S)NC(=O)c2ccco2)c1	2	11*	0	8	-4
COc1ccc(OCC(O)CN2C(=O)c3ccccc3C2=O)cc1 (configuration not stated)	-3	-2	-1	-6	.
O=C(O)CSc1nnc(Cn2cnc3ccccc32)n1CCc1ccccc1	6	8.8*	-1	5	-4
COC(=O)C1=C(C)N(Cc2ccccc2)C(=S)NC1c1ccc(-c2ccccc2)cc1 (configuration not stated)	4	.	1	-10	.
O=c1oc2ccc(C#CC3(O)CCCCC3)cc2cc1-n1cc(C2(O)CCCCC2)nn1	-1	8.6*	-1	0	-1
Cc1ccc(NC(=O)C(C)Sc2nc(=O)cc(N)n2-c2ccccc2)cc1 (configuration not stated)	8	-4	-1	-5	.
N#Cc1cccc(-c2nnc(SCc3ccccc3C#N)o2)c1	-5	14*	0	-6	2
Cc1ccc(NCc2nnc3n2CCCCC3)c(C)c1	-4	8.2*	0	-3	-1
S=c1[nH]nc(Nc2cccc3ccccc23)s1	3	8.8*	2	16	0
CC(C)C(=O)C1=Cc2cccc([N+](=O)[O-])c2OC1N1CCOCC1 (configuration not stated)	5	-7	0	-4	.
CCOC(=O)NC1(C(F)(F)F)C(=O)N(Cc2ccccc2)C2=C1C(=O)CC(C)(C)C2 (configuration not stated)	-8	12*	1	-3	-1
Cc1noc(C)c1S(=O)(=O)NC1CCN(Cc2ccccc2)CC1	0	10*	-1	-4	-1
CN(C)c1ccc(C=c2c3ccccc3n3c2c2ccccc2[n+]3C)cc1	18	-4	2	-30	.
CC(=O)Nc1nc2cc3c(cc2s1)OCO3	3	-2	0	4	.
COc1cccc(C2NC(=S)NC(C)=C2C(C)=O)c1 (configuration not stated)	3	.	2	6	.
CCc1ccccc1NC(=O)NNC(=O)c1ccc2ccccc2c1O	6	-1	0	12	.
Cn1c(N)c(S(=O)(=O)NCc2ccc(Cl)cc2)c(=O)n(C)c1=O	-2	8.9*	0	3	-3
COc1cc(/C=C/C(=O)O)cc(S(=O)(=O)Nc2ccccc2C(=O)NCc2ccco2)c1OC	14	-14	1	8	.
Cc1cc2c(cc(C(=O)OC(C(=O)NC3CCCCC3)C(C)C)n2C)o1 (configuration not stated)	-1	-1	2	-29	.
COc1cnc(-c2cccc(C(F)(F)F)c2)c(NC(=O)c2cc3ccccc3s2)n1	5	5	2	0	.
O=C(O)C1=NOC(CNC(=O)c2ccccc2Cl)C1 (configuration not stated)	-3	11*	-1	-3	3
S=c1nccc(-c2ccc(Cl)cc2)[nH]1	1	8.3*	1	7	4
S=c1ncc2[nH]c(=S)[nH]c2[nH]1	.	7.9*	.	.	6.2*
CCC(=O)NC1=C(NC(C)c2ccccc2)C(=O)c2ccccc2C1=O (configuration not stated)	-4	11*	0	6	-1
O=C(COc1ccc(Cl)cc1)NCc1nnc(SCC(=O)NC2CCCC2)o1	-7	-11	2	-3	.
O=C(NCc1ccco1)c1cc(Cl)nc(Cl)c1	2	-4	0	0	.
COc1cccc(Nc2nc(C(C)N)cs2)n1 (configuration not stated)	5	3	0	13	.
CC1(C)CC(=O)c2sc(NC(=O)CN3CCOCC3)nc2C1	0	-2	1	0	.
CCN(CC)c1ccc(-c2sc(Nc3ccccc3)n[n+]2-c2ccc(F)cc2)cc1	-21	17*	3	7	4.0*
